Assay [1] can be described thus: small molecules captured by biotinylated probe aFSTL3 – biochemical, small-molecule microarray, fluorescence 635/667, stem cell growth factor project, primary screen (AID 1064).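 Further: measures binding of the biotinylated anti-FSTL3 antibody to printed compounds.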 The following applies: higher = more signal.
The nature of assay [2]: binders from COS7 lysate, DM2A8 probe, primary screen, torsin A project, cell lysate, small-molecule microarray, fluorescence 635/667 (AID 1065). The conditions noted are these: higher = more signal, COS7 lysate expressing mutant human TOR1A.
A short description of assay [3]: small molecules captured by biotinylated probe aFGF2 – biochemical, small-molecule microarray, fluorescence 635/667, stem cell growth factor project, primary screen (AID 1067).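 Further: measures binding of biotinylated aFGF2 protein to printed compounds on slides; z-score merges feature fluorescence and signal-to-noise across triplicate slides.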 The conditions noted are these: higher = more signal.
Assay [4] can be described thus: small molecules captured by biotinylated probe aFGF10 – biochemical, small-molecule microarray, fluorescence 635/667, stem cell growth factor project, primary screen (AID 1071).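 Further: score merges 667 nm spot intensity and signal to noise from triplicate slides.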 The conditions noted are these: higher = more signal.
For assay [5], the target named is Neurogenic locus notch homolog protein 2 (Homo sapiens) (UniProt Q04721). Kind of assay: small molecules binding Notch2 protein – biochemical, small-molecule microarray, 635 nm fluorescence, stem cell growth factors, primary screen (AID 1073). The following applies: higher = more signal.
The target in assay [6] is Pro-neuregulin-1, membrane-bound isoform (Homo sapiens) (UniProt Q02297). Kind of assay: small molecules binding neuregulin-1 protein – biochemical, small-molecule microarray, fluorescence 635/667, psychiatric disease protein project, primary screen (AID 1075).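 Further: score combines 667 nm spot fluorescence with signal to noise.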 The conditions noted are these: NRG1 binding, 635 nm fluorescence, higher = more signal.
Assay [7] deals with Neuregulin-1 EGF-like domain. Description: small molecules binding NRG1 EGF domain – biochemical, small-molecule microarray, 635 nm fluorescence, primary screen (AID 1081).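 Further: binding of the protein to compounds printed on small-molecule microarray slides.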 The following applies: higher = more signal.
The nature of assay [8]: FRG1 expression reporter modulators in myotubes – cell-based, C2C12 myotubes, firefly/Renilla luciferase, luminescence, FRG1 inhibition for FSHD, primary screen (AID 1084). The following applies: FRG1 promoter luciferase, higher = more signal, called active from +8 up or from −8 down.
Assay [9] in a line: small molecules captured by biotinylated probe aFST – biochemical, small-molecule microarray, fluorescence 635/667, stem cell growth factor project, primary screen (AID 1086).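 Further: score merges 667 nm fluorescence with signal-to-noise of each printed compound spot.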 The conditions noted are these: higher = more signal.
The nature of assay [10]: binders of probe aHhip on microarray, primary screen, stem cell growth factor project, biochemical, small-molecule microarray, fluorescence 635/667 (AID 1087).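 Further: score merges spot fluorescence at 667nm with spot signal to noise ratio.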 The following applies: higher = more signal.
Assay [11] concerns PRMT1 (protein arginine N-methyltransferase 1). Description: small molecules binding arginine methyltransferase PRMT1 – biochemical, small-molecule microarray, 635 nm fluorescence, primary screen (AID 1088).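 Further: binding of Prmt1 protein to compounds spotted on small-molecule microarray slides.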 The following applies: higher = more signal.
Assay [12] is described as follows: growth effects on S. cerevisiae YJM789 – YJM789 clinical isolate, OD600, 24 h, basal, primary screen (AID 1089).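 Further: growth of clinical yeast isolate S. cerevisiae YJM 789 seeded 1000 cells per well; test concentration not given here.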 The following applies: higher = more signal, called active from +8 up or from −8 down.
Assay [13] in a line: S. pombe growth modifiers, basal conditions – strain 972, OD600, 24 h, no modulator, primary screen (AID 1090).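 Further: basal condition with compound alone and no growth modifier present; test concentration not given here.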 The conditions noted are these: S. pombe 972 growth, higher = more signal, called active from +8 up or from −8 down.
Assay [14] can be described thus: budding yeast growth modifiers under rapamycin – strain BY4716, OD600, 96 h, primary screen (AID 1091). Further: test concentration not given here. The following applies: S. cerevisiae BY4716 + rapamycin, higher = more signal, called active from +8 up or from −8 down.
Assay [15] addresses Torsin-1A-interacting protein 2 (Homo sapiens) (UniProt Q8NFQ8). Kind of assay: small molecules binding lysate-expressed LULL1 – cell lysate, human LULL1 lysate, 635/667 nm fluorescence, primary screen (AID 1092).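 Further: probe is lysate of COS7 cells overexpressing human LULL1; score merges per-feature 667 nm fluorescence with signal-to-noise.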 The following applies: small-molecule microarray, hLULL1 lysate binding, 635 nm fluorescence; higher = more signal.
A short description of assay [16]: optical density change of DRC41 E. coli – strain DRC41, OD650, 24 h, E. coli filamentation project, primary screen (AID 1093).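 Further: MC1000 strain lacking acrAB efflux and sulA so SOS filamentation is blocked; test concentration not given here.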 The following applies: E. coli DRC41 growth, higher = more signal, called active from +8 up or from −8 down.
A short description of assay [17]: probe aLefty2 binding to arrayed compounds – biochemical, biotinylated probe, 635/667 nm fluorescence, primary screen (AID 1094).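 Further: score merges spot fluorescence near 667 nm with spot signal-to-noise ratio.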 The conditions noted are these: small-molecule microarray, higher = more signal.
Assay [18] deals with Noggin (protein binding on small-molecule microarray). Kind of assay: small molecules binding Noggin protein – biochemical, 635/667 nm fluorescence, primary screen (AID 1095).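 Further: score merges 667 nm feature fluorescence with signal to noise over triplicate slides.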 The following applies: 635 nm fluorescence, higher = more signal.
Assay [19] deals with Neurogenic locus notch homolog protein 3 (Homo sapiens) (UniProt Q9UM47). Kind of assay: small molecules binding NOTCH3 protein – biochemical, 635/667 nm fluorescence, primary screen (AID 1096). The following applies: small-molecule microarray, 635 nm fluorescence, higher = more signal.
Assay [20] can be described thus: probe aEGFR binding to arrayed compounds – biochemical, biotinylated probe, 635/667 nm fluorescence, primary screen (AID 1097).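 Further: probe is a biotinylated anti-EGFR antibody binding compounds printed on slides; score combines fluorescence near 667 nm and signal to noise of each spot.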 The following applies: small-molecule microarray, higher = more signal.

Structures are written as SMILES. Active and inactive are the calls of the source.

Chain of Torsin-1A-interacting protein 2 (Homo sapiens) (Q8NFQ8 whole entry, looked up): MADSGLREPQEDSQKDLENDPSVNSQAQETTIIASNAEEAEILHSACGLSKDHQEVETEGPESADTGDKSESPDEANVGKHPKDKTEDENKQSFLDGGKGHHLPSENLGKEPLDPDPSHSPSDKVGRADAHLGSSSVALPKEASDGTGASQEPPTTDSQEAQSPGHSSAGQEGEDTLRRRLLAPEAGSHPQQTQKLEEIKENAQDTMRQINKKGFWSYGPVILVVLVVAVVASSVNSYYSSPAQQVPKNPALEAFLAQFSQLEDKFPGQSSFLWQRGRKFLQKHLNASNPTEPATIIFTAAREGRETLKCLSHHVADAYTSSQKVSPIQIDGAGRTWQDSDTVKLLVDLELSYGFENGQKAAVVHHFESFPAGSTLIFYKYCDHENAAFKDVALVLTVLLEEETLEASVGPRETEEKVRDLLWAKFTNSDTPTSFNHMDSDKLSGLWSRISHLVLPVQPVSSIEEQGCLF
Chain of Pro-neuregulin-1, membrane-bound isoform (Homo sapiens) (Q02297 whole entry, looked up, the tested form may be a part, canonical isoform): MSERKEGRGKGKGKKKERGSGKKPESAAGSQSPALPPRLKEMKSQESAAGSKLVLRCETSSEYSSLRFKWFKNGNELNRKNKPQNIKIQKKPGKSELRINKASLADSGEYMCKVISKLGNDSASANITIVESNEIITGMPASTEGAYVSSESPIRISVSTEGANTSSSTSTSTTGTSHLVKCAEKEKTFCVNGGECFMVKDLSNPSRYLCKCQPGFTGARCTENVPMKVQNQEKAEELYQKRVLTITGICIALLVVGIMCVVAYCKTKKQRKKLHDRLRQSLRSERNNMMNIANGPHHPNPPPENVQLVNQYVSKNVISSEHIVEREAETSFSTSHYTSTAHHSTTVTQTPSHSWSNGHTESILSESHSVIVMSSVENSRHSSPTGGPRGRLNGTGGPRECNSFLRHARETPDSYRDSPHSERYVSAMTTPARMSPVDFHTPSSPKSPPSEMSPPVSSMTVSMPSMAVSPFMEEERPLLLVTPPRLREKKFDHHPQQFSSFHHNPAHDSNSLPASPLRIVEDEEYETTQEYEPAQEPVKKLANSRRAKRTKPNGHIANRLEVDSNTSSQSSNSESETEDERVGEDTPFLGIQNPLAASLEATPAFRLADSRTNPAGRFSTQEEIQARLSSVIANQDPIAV
Chain of Neurogenic locus notch homolog protein 2 (Homo sapiens) (Q04721 whole entry, looked up, canonical isoform): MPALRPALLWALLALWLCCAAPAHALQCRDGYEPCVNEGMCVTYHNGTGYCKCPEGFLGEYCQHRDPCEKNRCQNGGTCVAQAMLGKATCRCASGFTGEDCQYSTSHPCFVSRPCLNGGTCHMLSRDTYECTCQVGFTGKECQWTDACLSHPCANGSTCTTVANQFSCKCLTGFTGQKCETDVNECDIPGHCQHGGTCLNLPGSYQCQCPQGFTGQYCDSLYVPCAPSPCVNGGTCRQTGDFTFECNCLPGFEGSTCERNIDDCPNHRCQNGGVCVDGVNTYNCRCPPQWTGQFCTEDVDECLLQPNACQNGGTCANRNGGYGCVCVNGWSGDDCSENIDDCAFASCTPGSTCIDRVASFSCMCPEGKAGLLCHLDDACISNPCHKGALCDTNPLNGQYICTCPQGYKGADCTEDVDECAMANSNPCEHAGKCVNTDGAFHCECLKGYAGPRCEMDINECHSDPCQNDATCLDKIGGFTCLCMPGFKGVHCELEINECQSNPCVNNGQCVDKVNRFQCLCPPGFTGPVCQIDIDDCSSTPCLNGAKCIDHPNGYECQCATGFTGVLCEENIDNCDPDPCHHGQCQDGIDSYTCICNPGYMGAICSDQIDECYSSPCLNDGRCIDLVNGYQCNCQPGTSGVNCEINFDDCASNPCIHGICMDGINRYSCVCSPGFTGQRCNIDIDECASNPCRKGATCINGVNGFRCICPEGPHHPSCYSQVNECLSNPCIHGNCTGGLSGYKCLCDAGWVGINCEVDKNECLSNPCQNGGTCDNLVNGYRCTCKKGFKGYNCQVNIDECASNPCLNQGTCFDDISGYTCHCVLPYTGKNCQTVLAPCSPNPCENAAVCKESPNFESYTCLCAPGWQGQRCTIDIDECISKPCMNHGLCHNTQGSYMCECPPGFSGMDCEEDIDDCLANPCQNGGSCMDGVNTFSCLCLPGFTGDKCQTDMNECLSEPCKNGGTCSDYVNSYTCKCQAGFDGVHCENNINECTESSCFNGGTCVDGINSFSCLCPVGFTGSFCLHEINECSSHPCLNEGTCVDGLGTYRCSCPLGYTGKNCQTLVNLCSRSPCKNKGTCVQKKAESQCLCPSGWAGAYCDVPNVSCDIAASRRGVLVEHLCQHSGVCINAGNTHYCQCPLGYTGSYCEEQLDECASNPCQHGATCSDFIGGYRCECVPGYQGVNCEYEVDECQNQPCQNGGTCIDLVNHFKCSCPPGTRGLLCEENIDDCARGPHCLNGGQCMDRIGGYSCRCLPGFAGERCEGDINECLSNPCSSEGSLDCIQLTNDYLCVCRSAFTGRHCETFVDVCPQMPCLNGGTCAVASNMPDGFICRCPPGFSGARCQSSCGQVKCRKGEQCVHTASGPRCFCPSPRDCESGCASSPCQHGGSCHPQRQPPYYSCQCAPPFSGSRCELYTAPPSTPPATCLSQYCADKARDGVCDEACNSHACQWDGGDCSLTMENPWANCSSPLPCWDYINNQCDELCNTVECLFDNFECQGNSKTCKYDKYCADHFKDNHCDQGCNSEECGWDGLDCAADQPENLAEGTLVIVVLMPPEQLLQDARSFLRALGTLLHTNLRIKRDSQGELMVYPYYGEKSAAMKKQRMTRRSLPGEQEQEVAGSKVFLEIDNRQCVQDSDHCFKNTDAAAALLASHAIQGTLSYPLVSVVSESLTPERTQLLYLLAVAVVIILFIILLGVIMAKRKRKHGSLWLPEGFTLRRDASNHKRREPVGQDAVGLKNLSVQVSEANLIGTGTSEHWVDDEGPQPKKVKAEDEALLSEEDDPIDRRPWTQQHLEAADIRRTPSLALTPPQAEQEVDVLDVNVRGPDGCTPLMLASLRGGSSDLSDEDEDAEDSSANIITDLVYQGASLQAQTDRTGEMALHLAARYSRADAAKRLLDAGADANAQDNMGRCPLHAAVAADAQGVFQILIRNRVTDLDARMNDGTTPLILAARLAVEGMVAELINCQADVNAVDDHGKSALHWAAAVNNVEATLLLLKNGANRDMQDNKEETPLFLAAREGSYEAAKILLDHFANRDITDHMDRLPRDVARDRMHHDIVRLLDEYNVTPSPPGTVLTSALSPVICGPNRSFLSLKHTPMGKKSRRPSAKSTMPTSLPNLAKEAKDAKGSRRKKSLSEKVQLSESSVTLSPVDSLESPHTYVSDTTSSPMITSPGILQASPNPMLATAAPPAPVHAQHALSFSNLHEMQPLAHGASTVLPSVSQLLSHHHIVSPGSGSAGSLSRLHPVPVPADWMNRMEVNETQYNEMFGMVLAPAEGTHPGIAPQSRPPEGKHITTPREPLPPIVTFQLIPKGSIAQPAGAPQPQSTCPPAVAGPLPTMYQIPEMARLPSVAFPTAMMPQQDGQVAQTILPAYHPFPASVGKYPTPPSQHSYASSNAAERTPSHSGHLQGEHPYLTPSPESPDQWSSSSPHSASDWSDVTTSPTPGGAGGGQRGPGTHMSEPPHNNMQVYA

As for `C=C(C(=O)CC[C@@H](OC(C)=O)c1ccc(CO)o1)C(C)C`, the composite z-score in assay [1] is -0.0468; in assay [2] it was -0.0472; in [3], -0.08; in [4], 0.114; in [5] it was 0.17; in [6], -0.116. Further, the composite z-score in assay [7] is 0.0816; in [9], -0.105; in assay [10], 0.0749; in [11] it was 1.2; in assay [15], 0.288; in [17], -0.186. The composite z-score in [18] is 1.28; in [19], 0.982; in assay [20], -0.15. Also, the z-score in assay [8] is 0.776 (inactive); in assay [12], -2.4 (inactive); in [13] it was -0.357 (inactive); in [14] it was -0.561 (inactive); in assay [16], 0.331 (inactive).
As for `Cc1ccccc1C(O)C1C=CC2C(=O)N(C)C(=O)C2N1N(c1ccccc1)c1ccccc1` (stereo not given), the composite z-score is 1.01 in assay [1]; -0.038 in assay [2]; 0.149 in assay [3]; 0.113 in [4]; 0.483 in assay [5]; -0.53 in [6]. In addition, the composite z-score in [7] is -0.878; in assay [9], 0.606; in [10] it was 0.0077; in [11] it was -0.437; in assay [15], -0.604; in [17], 0.756. In addition, the results for the composite z-score in assay [18], in assay [19] and in assay [20] were -0.177, -0.899 and 0.409, respectively. The z-score in assay [8] was -0.0079 (inactive); in assay [12], 0.787 (inactive); in assay [13] it was 0.503 (inactive); in assay [14], 0.753 (inactive); in [16] it was -0.717 (inactive).
With `C=CCNC(=O)[C@H]1[C@@H]2C(=O)O[C@@H](c3ccccc3)[C@@H](c3ccccc3)N2[C@@H](c2ccc(O)cc2)[C@]12C(=O)Nc1ccc(C#CC3(O)CCCCCC3)cc12`, the composite z-score in assay [1] was 0.0935; in assay [2] it was 1.01; in [3] it was -0.0293; in assay [4], 0.254; in [5], -0.459; in assay [6], 0.865. For the same molecule, the composite z-score in assay [7] is 0.718; in assay [9], 0.168; in assay [10] it was 0.312; in [11], 1.55; in assay [15] it was 3.03; in [17], -0.0953. Moreover, the composite z-score was 1.09 in assay [18], 0.354 in assay [19] and -0.0896 in assay [20]. The z-score in assay [8] is -0.246 (inactive); in assay [12] it was -0.494 (inactive); in [13] it was 0.369 (inactive); in assay [14], 0.335 (inactive); in assay [16], -1.08 (inactive).
In the case of `COC(=O)[C@@]1(Cc2ccc(OC)cc2)[C@H]2c3cc(C(=O)N(C)C)n(C[C@H](O)CO)c3C[C@H]2CN1C(=O)c1ccccc1`, the composite z-score in assay [1] was found to be 1.37; in assay [2] it was 1.31; in assay [3] it was 0.263; in [4] it was 0.504; in assay [5], 1.76; in assay [6], 1.25. The composite z-score in assay [7] came out at 1.2; in [9], 1.73; in assay [10] it was 0.284; in assay [11], 0.0724; in [15], 2.92; in assay [17], 0.955. For the same molecule, the composite z-score was -0.826 in assay [18], 1.05 in assay [19] and 0.269 in assay [20]. For the same molecule, the z-score is 1.55 (inactive) in [8]; 0.398 (inactive) in [12]; 0.251 (inactive) in [13]; 0.878 (inactive) in assay [14]; -1.02 (inactive) in assay [16].
`COC(=O)CCCCCCC(=O)Nc1ccc(NC(=O)CCCC[P+](c2ccccc2)(c2ccccc2)c2ccccc2)cc1`: the composite z-score in [1] was -0.493; in assay [2] it was 0.725; in assay [3], -0.0639; in [4], 0.695; in assay [5], 0.336; in assay [6] it was -0.31. For the same molecule, the composite z-score in [7] is 0.166; in [9], 0.352; in assay [10], -0.0296; in assay [11], -0.148; in assay [15], -0.891; in assay [17], -0.232. The composite z-score in assay [18] turned out to be 1.23; in [19] it was 0.973; in assay [20], 0.0042. Further, the z-score was 0.789 (inactive) in assay [8]; -1.65 (inactive) in assay [12]; -7.18 (inactive) in assay [13]; -0.786 (inactive) in assay [14]; -18.9 (active) in assay [16].

The record behind these values is PubChem BioAssay.
